Measurements published in the supplement of paper PMC3334620.
Over roughly 33,000 sequences, “E-score (-0.5 to 0.5)” has its median near -0.016; the highest 2% begin near 0.3. The list comes from a sample in which the highest values are over-represented; it also holds similar and randomly drawn sequences.

Each sequence was assayed against T1, Yer184c (UniProt P39961) (assay: PBM E-score (8-mer binding enrichment) (E-score (-0.5 to 0.5)); higher = stronger / more preferred TF binding). Settings: protein concentration: 100 nM; construct: GST-full length.
T1 sequence: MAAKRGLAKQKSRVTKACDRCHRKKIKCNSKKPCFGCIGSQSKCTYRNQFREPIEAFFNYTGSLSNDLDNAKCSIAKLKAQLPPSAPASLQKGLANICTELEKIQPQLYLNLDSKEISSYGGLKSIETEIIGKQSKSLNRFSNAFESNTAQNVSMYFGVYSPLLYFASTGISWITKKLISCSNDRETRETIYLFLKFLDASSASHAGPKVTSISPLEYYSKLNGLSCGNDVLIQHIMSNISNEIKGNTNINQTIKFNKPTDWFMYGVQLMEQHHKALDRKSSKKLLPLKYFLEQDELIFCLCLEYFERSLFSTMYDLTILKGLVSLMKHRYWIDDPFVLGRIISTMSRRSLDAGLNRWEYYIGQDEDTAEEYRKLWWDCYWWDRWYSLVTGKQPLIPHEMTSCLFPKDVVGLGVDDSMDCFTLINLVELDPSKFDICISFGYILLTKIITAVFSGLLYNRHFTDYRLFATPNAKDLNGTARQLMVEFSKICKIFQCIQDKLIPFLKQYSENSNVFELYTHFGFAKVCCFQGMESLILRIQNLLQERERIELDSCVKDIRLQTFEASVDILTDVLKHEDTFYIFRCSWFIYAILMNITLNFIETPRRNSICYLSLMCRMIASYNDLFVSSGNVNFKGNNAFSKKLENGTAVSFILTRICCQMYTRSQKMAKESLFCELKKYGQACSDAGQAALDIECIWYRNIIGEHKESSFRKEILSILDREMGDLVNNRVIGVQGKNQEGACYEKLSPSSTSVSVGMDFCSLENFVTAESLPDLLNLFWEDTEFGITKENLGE
Method in brief: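 E-scores (a modified Wilcoxon-Mann-Whitney statistic) were assigned by the Universal PBM Analysis Suite to every ungapped eight-base word pooled with its reverse complement. The input came from universal all-10-mer Agilent arrays made double-stranded by primer extension and probed with GST-tagged yeast transcription factors at about 100-200 nM. Fluorescent anti-GST detected bound protein, and masliner normalised the scans.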

| Sequence | PBM E-score |
| --- | --- |
| GACGGCCA | -0.117 |
| AAGTCTCT | -0.246 |
| CCGGACTC | 0.341 |
| CTTAGCAA | 0.0294 |
| CGAGCTCA | 0.144 |
| GAGGTCGA | -0.158 |
| CTCCCGGA | 0.243 |
| GGTCCGAA | 0.303 |
| GTCGCCGA | 0.219 |
| AGTTTTAA | 0.159 |
| ATCGTGGC | -0.101 |
| CAAATGAG | -0.104 |
| ATGGCCCG | -0.0155 |
| TGGCGAAA | 0.0101 |
| GATAATTA | 0.318 |
| CCCGAGGC | -0.013 |
| GATTCGTA | 0.125 |
| TAAATCCA | 0.00272 |
| CATCAATC | -0.0552 |
| ACCGAGAC | 0.0458 |
| CCCGAACC | 0.0911 |
| TCGCCGAA | 0.316 |
| AAACCCCG | 0.0829 |
| ATCCGGGG | 0.262 |
| CCGAACGA | 0.245 |

| Sequence | PBM E-score |
| --- | --- |
| AATGCCGT | 0.304 |
| CTTTGCCA | 0.034 |
| CGGGACCG | 0.31 |
| CAGCCGAG | 0.275 |
| ATCGCGGA | -0.00991 |
| CAGGATAA | -0.0581 |
| ATTGTCCG | 0.345 |
| CCCACGGA | 0.157 |
| CTAGGAGA | -0.0687 |
| GACCGGAC | 0.245 |
| GGGCGATA | -0.222 |
| ATCGCCGG | 0.39 |
| CGGCTTCA | 0.345 |
| CTAGAGTA | -0.0589 |
| GCCGGCGA | 0.311 |
| CTAAACGC | 0.0164 |
| GAGCCTAA | -0.0836 |
| GGCCGAAC | 0.305 |
| GATTAAAA | 0.296 |
| ATGTTCCC | -0.107 |
| CTCGCGAC | -0.064 |
| CGCGCCGA | 0.256 |
| ACGGAATG | 0.167 |
| ATTTGCCC | 0.0315 |
| AGGTCGGG | -0.168 |

| Sequence | PBM E-score |
| --- | --- |
| CAATTCAG | -0.0853 |
| CATTCCGG | 0.318 |
| GAAAACCA | -0.0101 |
| CAACCGGC | 0.323 |
| CCGGGATA | 0.315 |
| AAATGATC | -0.0261 |
| ACATTAAA | 0.0822 |
| GCCGCCGA | 0.264 |
| CAGCCGCC | 0.0636 |
| GTATACAA | 0.125 |
| ATTCCGAC | 0.211 |
| CTCCGGAC | 0.328 |
| ATATACAA | 0.219 |
| CCTCCCCG | -0.0343 |
| ACGGCGAT | 0.188 |
| GGCCGGCC | 0.384 |
| AAAGTTAT | 0.134 |
| GGGAGTAA | 0.109 |
| AAATCGGA | 0.308 |
| CCAGATCA | 0.135 |
| AATCGGGT | 0.173 |
| AACGCCGA | 0.415 |
| CCGGCACC | 0.352 |
| ACGGAAGA | 0.262 |
| ATAATAAA | 0.276 |

| Sequence | PBM E-score |
| --- | --- |
| ATCTTCGA | -0.0159 |
| AACGGATA | 0.374 |
| AATATATT | 0.38 |
| GAACGCGC | 0.163 |
| AATTATCA | 0.221 |
| CACACCGG | 0.0348 |
| ATCCTTGA | 0.0411 |
| AGGGGCTC | -0.341 |
| CCTCCGGA | 0.337 |
| CGATACAC | -0.00964 |
| CAACCGCA | 0.0386 |
| CGGAAACC | 0.188 |
| CGGGACCA | -0.098 |
| AGGCGATG | -0.0512 |
| AATGCCGC | 0.199 |
| ACCGCGGA | 0.314 |
| AGGCTCAG | -0.163 |
| CGGCCTTC | 0.33 |
| AGTCTAGG | -0.144 |
| GCAGGAAA | -0.0351 |
| ATATCACC | 0.093 |
| TCCGGTAA | 0.387 |
| AAGAATTA | 0.134 |
| ACGAACTA | 0.157 |
| ATCCCCGG | 0.185 |

| Sequence | PBM E-score |
| --- | --- |
| CACAGAAC | -0.13 |
| ACCCGGCG | 0.198 |
| ACATCTCC | 0.128 |
| CGGTGGTC | -0.0197 |
| AGGGCCCG | 0.0448 |
| TGCCCGAA | 0.0801 |
| CCCGCGGA | 0.257 |
| AATCCGGG | 0.269 |
| CATGCCAG | -0.161 |
| CCCGGAGA | 0.222 |
| GTTGGTTA | -0.0114 |
| ATCCGAGG | 0.182 |
| CGTCCCCA | -0.276 |
| ACACTAGC | -0.101 |
| CGCCGAGC | 0.344 |
| AGTCGTGG | -0.191 |
| ATAGAGGG | -0.135 |
| AAGAAATG | 0.227 |
| AGCGGCCG | 0.315 |
| AGGCCGAG | 0.143 |
| CTTCCGCC | 0.024 |
| ATCAAGCG | 0.0135 |
| CCGAACCC | 0.0527 |
| GTCGAGAA | -0.0535 |
| AGTATCCG | 0.332 |

| Sequence | PBM E-score |
| --- | --- |
| CAAGCTGG | -0.129 |
| GGACGGAA | 0.0833 |
| CATGCCGC | 0.181 |
| ATGCCGAA | 0.408 |
| AGAGGGGA | -0.286 |
| GAATACGA | 0.118 |
| AGAGACAT | -0.0279 |
| ATTCGGAC | 0.349 |
| CGCGTTGA | -0.00366 |
| GATTTGTA | 0.103 |
| GTCCGAAC | 0.23 |
| CATCGGCC | 0.115 |
| GTAGTGGA | 0.177 |
| AGGACAAG | -0.102 |
| GATTGATA | 0.0572 |
| ATTTCTCA | 0.099 |
| ACGGATAA | 0.299 |
| ACCGAACA | 0.259 |
| GTTCGGTA | 0.29 |
| AGTTCCTG | -0.18 |
| GCGCGGAA | 0.138 |
| CAAGCAGC | -0.149 |
| ACCTAATG | -0.284 |
| ACCATTCC | 0.0171 |
| ATCAGCAG | 0.0226 |

| Sequence | PBM E-score |
| --- | --- |
| TATATAAA | 0.289 |
| GTGCCAAA | -0.00899 |
| TCGAAGAA | -0.0488 |
| AGGGATAG | -0.208 |
| CGGCTCAG | 0.337 |
| GCACCGGC | 0.234 |
| GGAGTAAA | 0.134 |
| AGCCGGCC | 0.333 |
| CACCAGAC | -0.00896 |
| CCTTCCGA | 0.227 |
| AGAGTGAG | -0.128 |
| ATAGTGAC | -0.0492 |
| GTCAACGA | -0.0301 |
| CCGAACCA | 0.154 |
| CAGGATAG | 0.0949 |
| CGATTCAA | -0.0538 |
| AGTATCCA | -0.00531 |
| ATTAGCGC | 0.056 |
| AGGTAGAA | -0.0769 |
| GCCGGCAA | 0.424 |
| CGGATAAA | 0.417 |
| CCTTCAGC | -0.152 |
| TGTTTAAA | 0.0737 |
| GCGGAATA | 0.205 |
| CCGGACCC | 0.235 |
